Measurements from PubChem BioAssay (NCATS).
Several values for one entry are separate records, joined by “and”; a condition that tells them apart may be missing. Equal values may be shown once. Inconclusive results are not listed. Where a call stands in place of a potency, no number is given. The source holds several records for some structures; these can differ, active in one and inactive in another. Activity calls are given as the source filed them. Calls come from the whole dose curve; as a rule, active = well fitted inhibition curve with a large enough effect; inconclusive = small, poorly fitted or top-dose-only effect; inactive = flat fitted curve, though single readings scatter.

assay: Primary qHTS for inhibitors of nuclear receptor binding SET domain protein 2 (NSD2) in an isogenic RCH-ACV NSD2 p.E1099K mutant (9B) (AID 1645876); settings: RCH-ACV (leukaemia line) NSD2 E1099K (9B) viability, CellTiter-Glo, 72 h; series mostly up to 44.9 µM; note: nearly all actives have a fitted effect of over 70% in size
Potency is the fitted concentration of half-maximal effect.

SMILES | activity change, negative = viability loss | Potency
NC[C@@H]1O[C@@H](O[C@@H]2[C@@H](O[C@@H]3O[C@H](CO)[C@@H](O)[C@H]3O)[C@H](O)[C@@H](N)C[C@H]2N)[C@@H](N)[C@H](O)[C@H]1O | 4.31% [at 9.23 µM] (inactive) | –
COc1cc(/C=C/C(=O)O[C@@H]2C[C@@](O)(C(=O)O)C[C@@H](O)[C@@H]2O)ccc1O | – | inactive
COc1cc(/C=C/C(=O)O[C@@H]2C[C@](O)(C(=O)O)C[C@@H](O)[C@H]2O)ccc1O | – | inactive
CC(=O)/C=C/C1C(C)CC(O[C@@H]2O[C@H](CO)[C@@H](O)[C@H](O)[C@H]2O)CC1(C)C (stereo partly drawn) | – | inactive
CC(CC(C)O[C@@H]1O[C@H](CO)[C@@H](O)[C@H](O)[C@H]1O)OC(=O)/C=C/c1ccc(O)cc1 (stereo partly drawn) | – | inactive
O=S(=O)(O)c1ccc(Nc2ncnc3c2ncn3[C@@H]2O[C@H](CO)[C@@H](O)[C@H]2O)cc1 | – | inactive
COC(=O)C[C@@H]1C(C(=O)O)=CO[C@@H](O[C@@H]2O[C@H](CO)[C@@H](O)[C@H](O)[C@H]2O)/C1=C\COC(=O)/C=C/c1ccc(O)c(OC)c1 | – | inactive
CC(C)c1ccc2c(c1)C(=O)CC1C(C)(C(=O)O)CCCC21C (stereo not drawn) | – | inactive
O=C(O)Cc1cn([C@@H]2O[C@H](CO)[C@@H](O)[C@H](O)[C@H]2O[C@@H]2O[C@H](CO)[C@@H](O)[C@H](O)[C@H]2O)c2ccccc12 | – | inactive
O=C(O)C[C@H]1CCC(=O)[C@@H]1C/C=C\CCO | – | inactive
CC1OC(OC2C(OC(=O)[C@]34CCC(C)(C)C[C@H]3C3=CCC5[C@@]6(C)CC[C@H](OC7OC(C(=O)O)C(O)C(O)C7O)C(C)(C)C6CC[C@@]5(C)[C@]3(C)CC4O)OC(CO)C2O)C(O)C(O)C1OC1OCC(O)C(O)C1O (stereo partly drawn) | -7.94% [at 9.23 µM] (inactive) | –
C/C(=C\C1CCC(C)C2CCC3(C)OC123)C(=O)O (stereo not drawn) | – | inactive
C=C1C2(C)CC3C4(C)OC(C5OC56C4=CC(=O)OC6(C)C)C3(C)C13C(=O)OC(C)C3(O)C2=O (stereo not drawn) | – | inactive
CC1=C(CO)CC(C(C)C2CCC3C4CC=C5CC(OC6OC(COC7OC(CO)C(O)C(O)C7O)C(O)C(O)C6O)CC(O)C5(C)C4CCC23C)OC1=O (stereo not drawn) | – | inactive
O=C(O)c1cc(O[C@@H]2O[C@H](CO)[C@@H](O)[C@H](O)[C@H]2O)ccc1O | – | inactive
Cc1noc2c1-c1ccccc1C(c1ccc(Cl)cc1)=N[C@H]2CC(N)=O | – | inactive and 590 nM (active)
CC(/C=C/C=C(\C)C(=O)O[C@@H]1O[C@H](CO[C@@H]2O[C@H](CO)[C@@H](O)[C@H](O)[C@H]2O)[C@@H](O)[C@H](O)[C@H]1O)=C\C=C\C=C(C)\C=C\C=C(/C)C(=O)O[C@@H]1C[C@](O)(C(=O)O)C[C@@H](O)[C@H]1OC(=O)/C=C/c1ccc(O)c(O)c1 | -6.13% [at 9.23 µM] (inactive) | –
C=C(CCO)C(=O)OCC1OCC(OC(=O)C(=C)CCO[C@@H]2O[C@H](COC(=O)C(=C)CCO[C@@H]3O[C@H](CO)[C@@H](O)[C@H](O)[C@H]3O)[C@@H](O)[C@H](O)[C@H]2O)C(O)C1O (stereo partly drawn) | – | inactive
C=C(C(=O)O)C1CC(OC(=O)CC(C)CC)C2(C)CCCC(=C)C2C1 (stereo not drawn) | – | inactive

SMILES | activity change, negative = viability loss | Potency
CC1=CC(=O)C(=C(C)C)CC2C(C)(O)CCC12O (stereo not drawn) | – | inactive
COC(=O)C(CC1(O)c2ccccc2N2C(=O)C(C)(C)N(O)C21)n1cnc2ccccc2c1=O (stereo not drawn) | – | inactive
C=CCC1=C[C@]2(OC)[C@H](C)[C@@H](c3ccc(OC)c(OC)c3)O[C@]2(OC)CC1=O | – | inactive
COc1cc2c(cc1O)C(c1ccc(O)cc1)C(C)C(C)C2 (stereo not drawn) | – | 25.8 µM (active)
COC(=O)C1=CO[C@@H](O[C@@H]2O[C@H](CO)[C@@H](O)[C@H](O)[C@H]2O)[C@H]2[C@@H]1[C@H](O)C[C@]2(C)O | – | inactive
CC1(C)CC[C@]2(C(=O)O)CC[C@]3(C)C(=CCC4[C@@]5(C)C(=O)C[C@H](O)[C@@](C)(CO)C5CC[C@]43C)[C@@H]2C1 (stereo partly drawn) | – | inactive
CC(CCc1ccc(O)cc1)O[C@@H]1O[C@H](CO[C@@H]2OC(CO)[C@H](O)[C@H]2O)[C@@H](O)[C@H](O)[C@H]1O (stereo partly drawn) | – | inactive
Cn1cc(Nc2cnccc2C(=O)O)c2cccnc21 | – | inactive
C/C=C1/[C@H](O[C@@H]2O[C@H](CO)[C@@H](O)[C@H](O)[C@H]2O)OC=C(C(=O)OC)[C@H]1CC(=O)OCCc1ccc(OC(=O)C[C@@H]2C(C(=O)OC)=CO[C@@H](O[C@@H]3O[C@H](CO)[C@@H](O)[C@H](O)[C@H]3O)/C2=C/C)cc1 | -12% [at 9.23 µM] (inactive) | –
CC(=O)[C@@H]1C[C@H](C(C)(C)O[C@@H]2O[C@H](CO)[C@@H](O)[C@H](O)[C@H]2O)CC[C@@]2(CO)OC(=O)C[C@@H]12 | – | inactive
C/C=C(/C)C(=O)OC1C(OC(C)=O)C23C(O)OC4(CCC5C6(C)CCC(OC7OC(C(=O)O)C(O)C(OC8OC(CO)C(O)C(O)C8OC8OC(C)C(O)C(O)C8OC8OCC(O)C(O)C8O)C7OC7OC(CO)C(O)C(O)C7O)C(C)(C)C6CCC5(C)C4(C)CC2OC(C)=O)C3CC1(C)C (stereo not drawn) | 4.87% [at 9.23 µM] (inactive) | –
CCCO[C@@H]1O[C@H](CO)[C@@H](O)[C@H](O)[C@H]1O[C@@H]1OC[C@@H](O)[C@H](O)[C@H]1O | – | inactive
CC(=O)OC1C(O)/C(C)=C\C2C(OC(=O)c3ccccc3)C(C)CC2(OC(C)=O)C(OC(C)=O)C(C)/C=C/C(C)(C)C1OC(C)=O (stereo not drawn) | – | inactive
OC[C@H]1O[C@@H](OCc2ccccc2)[C@H](O)[C@@H](O)[C@@H]1O | – | inactive
O=C(CCc1ccccc1)c1c(O)c([C@@H]2O[C@H](CO)[C@@H](O)[C@H](O)[C@H]2O)c(O)c([C@@H]2O[C@H](CO)[C@@H](O)[C@H](O)[C@H]2O)c1O | – | inactive
CC(C)(O)C(O)C(=O)OCc1ccc(O[C@@H]2O[C@H](CO)[C@@H](O)[C@H](O)[C@H]2O)cc1 (stereo partly drawn) | – | inactive
C/C=C(\C)C(=O)OCC1OC(OCC2OC(OC3(CO)OC(CO)C(O)C3O)C(O)C(O)C2O)C(O)C(O)C1O (stereo not drawn) | – | inactive
CC(C)c1ccc2c(c1)[C@H](O)CC1[C@@](C)(C(=O)O)CCC[C@]21C (stereo partly drawn) | – | inactive
O=C1C(Cl)=C(N2CCOCC2)C(=O)N1c1ccc(Cl)c(Cl)c1 | – | 7.96 µM (active)
